Experimental data published in PubChem BioAssay AID1159580 (chemical genetic matrix, 2015).
The campaign covered roughly 5,500 compounds. About 2,000 (36%) were called active. Inconclusive results (about 18%) are left out. Cut-off read from the data, not from the text of the source: active = normalized growth mostly below about 0.91 (no sharp cut-off); inconclusive = no clear call, values can overlap the other calls; inactive = mostly above about 0.92. Some of the results follow.

Assay: chemical genetic growth profiling, strain panel (AID 1159580);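 note: tested at 20 µM; growth read once vehicle control cultures reached saturation at 30 °C; 1 = growth at the plate median or of vehicle wells; lower values mean less growth of the strain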
Conditions: growth OD

Measured: normalized growth

COc1ccc2c(=O)c(CC(=O)O)coc2c1
inactive: S. cerevisiae deletion strains, locus YJR066W, strain TOR1, hits give low values 0.902 | S. cerevisiae deletion strains, locus YJR075W, strain HOC1, hits give low values 1.01 | S. cerevisiae deletion strains, locus YKL009W, strain mrt4, hits give low values 0.981 | S. cerevisiae deletion strains, locus YKL068W, hits give low values 0.993 | S. cerevisiae deletion strains, locus YKL085W, strain MDH1 (second series), hits give low values 1.01 | S. cerevisiae deletion strains, locus YKL085W, strain MDH1, hits give low values 1.01 | S. cerevisiae deletion strains, locus YKL160W, strain elf1, hits give low values 1.04 | S. cerevisiae deletion strains, locus YKL190W, strain CNB1, hits give low values 1 | S. cerevisiae deletion strains, locus YKR001C, strain vps1, hits give low values 1.03 | S. cerevisiae deletion strains, locus YKR026C, strain gcn3, hits give low values 0.985 | S. cerevisiae deletion strains, locus YKR091W, strain srl3, hits give low values 0.99 | S. cerevisiae deletion strains, locus YLL001W, strain dnm1, hits give low values 1 | S. cerevisiae deletion strains, locus YLL026W, hits give low values 0.982 | S. cerevisiae deletion strains, locus YLL041C, strain sdh2, hits give low values 0.98 | S. cerevisiae deletion strains, locus YLR027C, strain aat2, hits give low values 0.977 | S. cerevisiae deletion strains, locus YLR039C, strain RIC1, hits give low values 1.07 | S. cerevisiae deletion strains, locus YLR058C, strain SHM2, hits give low values 0.999 | S. cerevisiae deletion strains, locus YLR102C, strain apc9, hits give low values 0.992 | S. cerevisiae deletion strains, locus YLR113W, strain HOG1, hits give low values 0.992 | S. cerevisiae deletion strains, locus YLR221C, strain rsa3, hits give low values 0.966 | S. cerevisiae deletion strains, locus YLR258W, strain gsy2, hits give low values 0.992 | S. cerevisiae deletion strains, locus YLR262C, strain YPT6 (second series), hits give low values 1 | S. cerevisiae deletion strains, locus YLR262C, strain YPT6, hits give low values 1.03 | S. cerevisiae deletion strains, locus YLR268W, strain sec22, hits give low values 1.02 | S. cerevisiae deletion strains, locus YLR320W, strain mms22, hits give low values 0.972 | S. cerevisiae deletion strains, locus YLR330W, strain CHS5, hits give low values 1.01 | S. cerevisiae deletion strains, locus YLR342W, strain FKS1 (second series), hits give low values 1.05 | S. cerevisiae deletion strains, locus YLR342W, strain FKS1, hits give low values 0.989 | S. cerevisiae deletion strains, locus YLR357W, strain rsc2, hits give low values 0.988 | S. cerevisiae deletion strains, locus YLR370C, strain arc18, hits give low values 0.974 | S. cerevisiae deletion strains, locus YLR371W, strain rom2, hits give low values 0.997 | S. cerevisiae deletion strains, locus YLR384C, strain iki3, hits give low values 0.966 | S. cerevisiae deletion strains, locus YLR418C, strain cdc73, hits give low values 0.971 | S. cerevisiae deletion strains, locus YML016C, strain PPZ1, hits give low values 1 | S. cerevisiae deletion strains, locus YML032C, strain rad52, hits give low values 1 | S. cerevisiae deletion strains, locus YML120C, strain ndi1, hits give low values 1 | S. cerevisiae deletion strains, locus YML124C, strain tub3, hits give low values 0.994 | S. cerevisiae deletion strains, locus YMR058W, strain fet3, hits give low values 0.983 | S. cerevisiae deletion strains, locus YMR078C, strain ctf18, hits give low values 0.992 | S. cerevisiae deletion strains, locus YMR125W, strain sto1, hits give low values 1 | S. cerevisiae deletion strains, locus YMR129W, hits give low values 0.985 | S. cerevisiae deletion strains, locus YMR205C, strain PFK2, hits give low values 1.05 | S. cerevisiae deletion strains, locus YMR223W, strain ubp8, hits give low values 0.994 | S. cerevisiae deletion strains, locus YMR231W, strain pep5, hits give low values 0.972 | S. cerevisiae deletion strains, locus YMR307W, strain GAS1, hits give low values 1.06 | S. cerevisiae deletion strains, locus YNL067W, strain RPL9B, hits give low values 0.999 | S. cerevisiae deletion strains, locus YNL071W, strain lat1, hits give low values 0.986 | S. cerevisiae deletion strains, locus YNL183C, strain NPR1, hits give low values 0.972 | S. cerevisiae deletion strains, locus YNL209W, strain ssb2, hits give low values 1.03 | S. cerevisiae deletion strains, locus YNL233W, strain BNI4, hits give low values 1 | S. cerevisiae deletion strains, locus YNL248C, strain rpa49, hits give low values 0.984 | S. cerevisiae deletion strains, locus YNL250W, strain rad50, hits give low values 0.96 | S. cerevisiae deletion strains, locus YNL271C, strain bni1, hits give low values 0.986 | S. cerevisiae deletion strains, locus YNL298W, strain CLA4, hits give low values 0.992 | S. cerevisiae deletion strains, locus YNL307C, strain MCK1, hits give low values 1 | S. cerevisiae deletion strains, locus YNL322C, strain KRE1 (second series), hits give low values 0.969 | S. cerevisiae deletion strains, locus YNL322C, strain KRE1, hits give low values 1 | S. cerevisiae deletion strains, locus YNR049C, strain mso1, hits give low values 0.973 | S. cerevisiae deletion strains, locus YNR052C, strain pop2, hits give low values 0.952 | S. cerevisiae deletion strains, locus YOL012C, strain htz1 1.05 | S. cerevisiae deletion strains, locus YOL147C, strain pex11, hits give low values 0.991 | S. cerevisiae deletion strains, locus YOR001W, strain rrp6, hits give low values 0.917 | S. cerevisiae deletion strains, locus YOR061W, strain CKA2, hits give low values 1.01 | S. cerevisiae deletion strains, locus YOR069W, strain VPS5, hits give low values 0.987 | S. cerevisiae deletion strains, locus YOR070C, strain gyp1, hits give low values 0.981 | S. cerevisiae deletion strains, locus YOR080W, strain dia2, hits give low values 0.981 | S. cerevisiae deletion strains, locus YOR083W, strain WHI5, hits give low values 1.04 | S. cerevisiae deletion strains, locus YOR106W, strain vam3, hits give low values 1.01 | S. cerevisiae deletion strains, locus YOR136W, strain idh2, hits give low values 0.981 | S. cerevisiae deletion strains, locus YOR144C, strain elg1, hits give low values 0.993 | S. cerevisiae deletion strains, locus YOR184W, strain ser1, hits give low values 1.07 | S. cerevisiae deletion strains, locus YOR231W, strain MKK1, hits give low values 1 | S. cerevisiae deletion strains, locus YOR265W, strain rbl2, hits give low values 0.973 | S. cerevisiae deletion strains, locus YOR270C, strain vph1, hits give low values 0.978 | S. cerevisiae deletion strains, locus YOR290C, strain snf2, hits give low values 1.01 | S. cerevisiae deletion strains, locus YOR316C, strain cot1, hits give low values 0.991 | S. cerevisiae deletion strains, locus YPL051W, strain arl3, hits give low values 0.996 | S. cerevisiae deletion strains, locus YPL055C, strain LGE1, hits give low values 1.08 | S. cerevisiae deletion strains, locus YPL078C, strain atp4, hits give low values 1.03 | S. cerevisiae deletion strains, locus YPL106C, strain sse1, hits give low values 1.03 | S. cerevisiae deletion strains, locus YPL240C, strain hsp82, hits give low values 0.974 | S. cerevisiae deletion strains, locus YPL241C, strain CIN2, hits give low values 1.01 | S. cerevisiae deletion strains, locus YPL256C, strain CLN2, hits give low values 0.983 | S. cerevisiae deletion strains, locus YPR119W, strain clb2, hits give low values 0.985 | S. cerevisiae deletion strains, locus YPR141C, strain kar3, hits give low values 0.99 | S. cerevisiae deletion strains, locus YPR163C, strain tif3, hits give low values 0.995 | S. cerevisiae deletion strains, locus YPR167C, strain met16, hits give low values 0.976 | S. cerevisiae deletion strains, strain wtn01, hits give low values 1.04 | S. cerevisiae strains, strain wild type, hits give low values 1.02
